Measurements as given in PubChem BioAssay (NCATS).
Inconclusive results are not listed. The source made the active and inactive calls. Calls come from the whole dose curve; as a rule, active = well fitted curve in the direction sought with a large enough effect; inconclusive = small, poorly fitted or top-dose-only effect, or another doubt; inactive = no such curve, though single readings can be large; an effect the other way counts as inactive or inconclusive.

These molecules were tested against Rap guanine nucleotide exchange factor 3 (Homo sapiens) (UniProt O95398) (assay: Confirmatory qHTS for antagonist of cAMP-regulated guanine nucleotide exchange factor 3 (EPAC1) (AID 1645880;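 note: plate controls were DMSO only for no effect and full effect of the ATA control for full effect; nearly all actives have a fitted effect of over 55% in size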)). Settings: EPAC1 Rap1B-BODIPY-GDP exchange, fluorescence; series mostly up to 115 µM; activity, negative = inhibition: at the top concentration.
How it was run: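 Released BODIPY-GDP fluoresces less than Rap1-bound BODIPY-GDP; the signal is followed at 480/540 nm at 5-min intervals over 30 min, after 5 min at room temperature. Reactions contain 100 nM EPAC1, 250 nM RAP1B-BODIPY-GDP and 50 uM GDP; results are normalized to ATA and DMSO.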

Sequence of Rap guanine nucleotide exchange factor 3 (Homo sapiens) (O95398 whole entry, looked up): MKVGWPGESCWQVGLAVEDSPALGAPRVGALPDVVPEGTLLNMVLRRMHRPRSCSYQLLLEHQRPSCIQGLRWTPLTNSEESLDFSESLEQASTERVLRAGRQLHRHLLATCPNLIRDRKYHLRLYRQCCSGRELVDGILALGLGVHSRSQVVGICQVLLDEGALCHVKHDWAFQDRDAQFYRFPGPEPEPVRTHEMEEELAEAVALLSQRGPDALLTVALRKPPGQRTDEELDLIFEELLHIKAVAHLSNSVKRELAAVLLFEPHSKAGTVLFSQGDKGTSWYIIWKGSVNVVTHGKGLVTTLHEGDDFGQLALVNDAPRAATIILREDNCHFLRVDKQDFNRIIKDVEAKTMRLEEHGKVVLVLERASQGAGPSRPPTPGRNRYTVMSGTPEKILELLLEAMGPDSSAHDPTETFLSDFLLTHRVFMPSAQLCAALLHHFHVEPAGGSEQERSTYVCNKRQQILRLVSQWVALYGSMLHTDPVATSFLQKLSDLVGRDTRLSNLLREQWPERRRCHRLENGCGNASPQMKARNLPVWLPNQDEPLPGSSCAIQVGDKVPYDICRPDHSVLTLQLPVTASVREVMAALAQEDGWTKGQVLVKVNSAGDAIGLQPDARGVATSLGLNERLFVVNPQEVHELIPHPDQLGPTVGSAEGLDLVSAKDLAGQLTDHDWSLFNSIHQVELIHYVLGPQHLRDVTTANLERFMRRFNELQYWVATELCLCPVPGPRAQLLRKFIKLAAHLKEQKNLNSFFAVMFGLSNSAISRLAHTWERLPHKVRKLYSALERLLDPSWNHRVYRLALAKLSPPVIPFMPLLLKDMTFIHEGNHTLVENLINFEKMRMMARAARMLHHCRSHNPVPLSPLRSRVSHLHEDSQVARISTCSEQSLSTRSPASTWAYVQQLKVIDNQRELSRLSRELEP

activity, negative = inhibition, inactive:
O=c1c(-c2cc(F)cc(F)c2)nc2cnc(N3CCOCC3)nc2n1-c1ccccc1 5.83%, c1ccc(CNc2ccnc(-c3ccc4c(c3)OCO4)n2)cc1 -12.3%, COc1ccc(-n2c(=O)c(-c3cccs3)nc3cnc(Nc4cccc(OC)c4)nc32)cc1 51.6%, CN(C)c1ncc2nc(-c3cccs3)c(=O)n(C3CC3)c2n1 10.8%, COc1cccc(Cn2c(=O)c(-c3cccs3)nc3cnc(Nc4cccc(OC)c4)nc32)c1 95.3%, N#CCCn1c(=O)c(-c2ccc(Cl)cc2)nc2cnc(Nc3ccccc3)nc21 34.8%, O=c1c(-c2ccc(F)cc2)nc2cnc(Nc3ccccc3)nc2n1Cc1cccs1 -5.93%, Cn1cc(-c2nc3cnc(N4CCOCC4)nc3n(CCC#N)c2=O)c2ccccc21 9.56%, COCCn1c(=O)c(-c2cccs2)nc2cnc(N3CCOCC3)nc21 -5.99%, c1csc(CNc2ccnc(-c3ccc4c(c3)OCO4)n2)c1 -14.9%, O=c1c(-c2cccs2)nc2cnc(N3CCOCC3)nc2n1CCc1ccccc1 -6.68%, COc1ccc(-c2nc3cnc(Nc4ccccc4)nc3n(CCC#N)c2=O)cc1 48.2%, COC(=O)C1=C(C)NC(C)=C(C(=O)OCCSc2ccccc2)[C@@H]1C -15.2%, COc1ccc(C(=O)N2CCC3(CCCN(c4cccc(-c5ccccc5)c4)C3)CC2)cc1 -0.917%

Each molecule was assayed against Rap guanine nucleotide exchange factor 3 (Homo sapiens) (UniProt O95398) (assay: Confirmatory qHTS for agonist of cAMP-regulated guanine nucleotide exchange factor 3 (EPAC1) (AID 1645881;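 note: EPAC1 catalysed release of BODIPY-GDP from Rap1B seen as fluorescence loss; 100% = effect of cAMP agonist control; nearly all actives have a fitted effect of over 75% in size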)). Settings: EPAC1 Rap1B BODIPY-GDP exchange fluorescence; series mostly up to 154 µM; activation: at the top concentration.

activation, inactive:
COc1ccc(C(=O)N2CCC3(CCN(Cc4cc(C(F)(F)F)cc(C(F)(F)F)c4)CC3)CC2)cc1 -14.3%, COc1ccc(CNc2ccnc(-c3cccc(C#N)c3)n2)c(OC)c1 -6.2%, COc1cccc(-c2nc(NCc3ccc(OC)cc3OC)c3ccccc3n2)c1 -3.67%, COc1ccc(C(=O)N2CCC[C@@]3(CCN(Cc4cc(C(F)(F)F)cc(C(F)(F)F)c4)C3)C2)cc1 -15.3%, COc1ccc(CNc2nc(-c3ccc4c(c3)OCO4)nc3ccccc23)c(OC)c1 7.86%, C=CC(C)(C)c1c2c(c(O)c3c(=O)c4ccc(O)c(O)c4oc13)C=CC(C)(C)O2 -21.6%, COc1ccccc1CNc1nc(-c2cccnc2)nc2ccccc12 -1.41%, CN(C)c1ncnc2ccc(-c3ccccc3C(F)(F)F)cc12 4.97%, O=C(c1csnn1)N1CCC2(CC1)CN(c1cccc(-c3ccccc3)c1)C2 -4.9%, COc1ccc(C(=O)N2CCC3(CCCN(Cc4cc(C(F)(F)F)cc(C(F)(F)F)c4)C3)CC2)cc1 -12.1%, COc1cccc(-c2nccc(NCc3cccs3)n2)c1 2.5%, Cc1c(CC(C)(C)C(=O)O)n(Cc2ccc(Cl)cc2)c2ccc(F)cc12 -4.7%, COc1ccc(-c2nc3cnc(Nc4cccc(OC)c4)nc3n(Cc3cccs3)c2=O)cc1 -52.3%, COC(=O)C1=C(C)NC(C)=C(C(=O)OCCSc2ccccc2)[C@@H]1C 9.51%, COc1ccccc1-c1ccc2ncnc(N(C)Cc3ccco3)c2c1 -2.77%, COc1cccc(Cn2c(=O)c(-c3ccc(Cl)cc3)nc3cnc(N4CCNCC4)nc32)c1 4.49%

The molecules below were run against Rap guanine nucleotide exchange factor 4 (Homo sapiens) (UniProt Q8WZA2) (assay: Confirmatory qHTS for agonist of cAMP-regulated guanine nucleotide exchange factor 4 (EPAC2) (AID 1645884;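 note: nucleotide exchange releases bodipy-GDP from Rap1 and this lowers its fluorescence; nearly all actives have a fitted effect of over 65% in size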; note: potency is the fitted concentration of half-maximal effect; for activation: % is set by controls: 0 for no effect and ±100 for the full control effect)). Settings: EPAC2 GEF activity, Rap1B-BODIPY-GDP fluorescence; series mostly up to 154 µM; activation: at the top concentration.
Sequence of Rap guanine nucleotide exchange factor 4 (Homo sapiens) (Q8WZA2 whole entry, looked up): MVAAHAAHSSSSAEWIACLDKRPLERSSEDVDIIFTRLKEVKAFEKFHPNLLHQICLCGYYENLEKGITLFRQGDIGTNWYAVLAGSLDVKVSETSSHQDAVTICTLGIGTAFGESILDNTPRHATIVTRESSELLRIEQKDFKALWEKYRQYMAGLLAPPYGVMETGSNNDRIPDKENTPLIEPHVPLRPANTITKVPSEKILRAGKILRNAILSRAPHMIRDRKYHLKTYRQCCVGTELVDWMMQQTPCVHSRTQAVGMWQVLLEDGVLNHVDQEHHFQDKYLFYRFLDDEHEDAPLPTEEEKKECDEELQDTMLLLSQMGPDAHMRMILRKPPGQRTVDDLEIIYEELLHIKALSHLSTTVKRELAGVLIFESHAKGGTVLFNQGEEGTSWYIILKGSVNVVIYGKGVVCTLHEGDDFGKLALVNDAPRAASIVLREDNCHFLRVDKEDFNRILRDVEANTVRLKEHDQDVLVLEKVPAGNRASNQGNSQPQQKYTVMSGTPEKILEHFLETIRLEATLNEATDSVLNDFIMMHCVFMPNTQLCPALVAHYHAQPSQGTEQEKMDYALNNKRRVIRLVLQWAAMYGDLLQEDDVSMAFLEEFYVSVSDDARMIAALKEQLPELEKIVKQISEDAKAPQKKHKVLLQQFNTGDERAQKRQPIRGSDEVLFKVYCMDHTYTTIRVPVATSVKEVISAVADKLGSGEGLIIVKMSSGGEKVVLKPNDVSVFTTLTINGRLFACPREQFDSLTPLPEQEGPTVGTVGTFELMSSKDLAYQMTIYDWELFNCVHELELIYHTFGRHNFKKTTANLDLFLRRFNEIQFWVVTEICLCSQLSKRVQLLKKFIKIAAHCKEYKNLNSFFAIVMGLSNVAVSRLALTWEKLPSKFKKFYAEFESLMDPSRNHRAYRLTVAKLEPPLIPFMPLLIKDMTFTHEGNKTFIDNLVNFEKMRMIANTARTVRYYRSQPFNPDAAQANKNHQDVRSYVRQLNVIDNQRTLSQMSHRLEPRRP

activation, inactive:
COc1ccc(C(=O)N2CCC3(CCN(Cc4cc(C(F)(F)F)cc(C(F)(F)F)c4)CC3)CC2)cc1 -4.9%, COc1ccc(CNc2ccnc(-c3cccc(C#N)c3)n2)c(OC)c1 -3.65%, COc1cccc(-c2nc(NCc3ccc(OC)cc3OC)c3ccccc3n2)c1 0.682%, COc1ccc(C(=O)N2CCC[C@@]3(CCN(Cc4cc(C(F)(F)F)cc(C(F)(F)F)c4)C3)C2)cc1 -8.95%, COc1ccc(CNc2nc(-c3ccc4c(c3)OCO4)nc3ccccc23)c(OC)c1 4.7%, C=CC(C)(C)c1c2c(c(O)c3c(=O)c4ccc(O)c(O)c4oc13)C=CC(C)(C)O2 -20.8%, COc1ccccc1CNc1nc(-c2cccnc2)nc2ccccc12 1.13%, CN(C)c1ncnc2ccc(-c3ccccc3C(F)(F)F)cc12 12.1%, O=C(c1csnn1)N1CCC2(CC1)CN(c1cccc(-c3ccccc3)c1)C2 1.01%, COc1ccc(C(=O)N2CCC3(CCCN(Cc4cc(C(F)(F)F)cc(C(F)(F)F)c4)C3)CC2)cc1 -2.91%, COc1cccc(-c2nccc(NCc3cccs3)n2)c1 13%, Cc1c(CC(C)(C)C(=O)O)n(Cc2ccc(Cl)cc2)c2ccc(F)cc12 2.84%, COc1ccc(-c2nc3cnc(Nc4cccc(OC)c4)nc3n(Cc3cccs3)c2=O)cc1 -25.5%, COc1ccccc1-c1ccc2ncnc(N(C)Cc3ccco3)c2c1 0.988%

Potency, active:
CN(C)c1ncc2nc(-c3cccs3)c(=O)n(C3CC3)c2n1 19.9 µM, N#CCCn1c(=O)c(-c2ccc(Cl)cc2)nc2cnc(Nc3ccccc3)nc21 79.3 µM, COc1ccc(-c2nc3cnc(Nc4ccccc4)nc3n(CCC#N)c2=O)cc1 70.6 µM

These molecules were tested against Rap guanine nucleotide exchange factor 4 (Homo sapiens) (UniProt Q8WZA2) (assay: Confirmatory qHTS for antagonist of cAMP-regulated guanine nucleotide exchange factor 4 (EPAC2) (AID 1645885; note: nearly all actives have a fitted effect of over 25% in size; note: potency is the fitted concentration of half-maximal effect; for activity change, negative = inhibition: % is set by controls: 0 for no effect and ±100 for the full control effect)). Settings: EPAC2 Rap1B-BODIPY-GDP exchange fluorescence, biochemical; series mostly up to 114 µM; activity change, negative = inhibition: at the top concentration.

Potency, active:
COc1ccc(C(=O)N2CCC3(CCN(Cc4cc(C(F)(F)F)cc(C(F)(F)F)c4)CC3)CC2)cc1 35 µM, COc1ccc(C(=O)N2CCC[C@@]3(CCN(Cc4cc(C(F)(F)F)cc(C(F)(F)F)c4)C3)C2)cc1 55.5 µM, CN(C)c1ncnc2ccc(-c3ccccc3C(F)(F)F)cc12 44.1 µM, COc1cccc(-c2nccc(NCc3cccs3)n2)c1 62.2 µM, Cc1c(CC(C)(C)C(=O)O)n(Cc2ccc(Cl)cc2)c2ccc(F)cc12 27.8 µM, COc1ccc(-c2nc3cnc(Nc4cccc(OC)c4)nc3n(Cc3cccs3)c2=O)cc1 44.1 µM, COc1ccccc1-c1ccc2ncnc(N(C)Cc3ccco3)c2c1 39.3 µM, COc1cccc(Cn2c(=O)c(-c3ccc(Cl)cc3)nc3cnc(N4CCNCC4)nc32)c1 39.3 µM

Activity change, negative = inhibition, inactive:
O=c1c(-c2cc(F)cc(F)c2)nc2cnc(N3CCOCC3)nc2n1-c1ccccc1 20.4%, c1ccc(CNc2ccnc(-c3ccc4c(c3)OCO4)n2)cc1 -14.7%, COc1ccc(CNc2nc(-c3ccc4c(c3)OCO4)nc3ccccc23)c(OC)c1 -5.34%, COc1ccc(-n2c(=O)c(-c3cccs3)nc3cnc(Nc4cccc(OC)c4)nc32)cc1 90%, CN(C)c1ncc2nc(-c3cccs3)c(=O)n(C3CC3)c2n1 16.3%, COc1cccc(Cn2c(=O)c(-c3cccs3)nc3cnc(Nc4cccc(OC)c4)nc32)c1 173%, N#CCCn1c(=O)c(-c2ccc(Cl)cc2)nc2cnc(Nc3ccccc3)nc21 86.2%, O=c1c(-c2ccc(F)cc2)nc2cnc(Nc3ccccc3)nc2n1Cc1cccs1 68.1%, Cn1cc(-c2nc3cnc(N4CCOCC4)nc3n(CCC#N)c2=O)c2ccccc21 36.7%, COCCn1c(=O)c(-c2cccs2)nc2cnc(N3CCOCC3)nc21 5.27%, c1csc(CNc2ccnc(-c3ccc4c(c3)OCO4)n2)c1 -21.4%, O=c1c(-c2cccs2)nc2cnc(N3CCOCC3)nc2n1CCc1ccccc1 -10.9%, COc1ccc(-c2nc3cnc(Nc4ccccc4)nc3n(CCC#N)c2=O)cc1 164%, COc1ccc(C(=O)N2CCC3(CCCN(c4cccc(-c5ccccc5)c4)C3)CC2)cc1 15.5%
